Measured values: PubChem BioAssay AID1347156 (National Center for Advancing Translational Sciences (NCATS), 2019)
Results filed as inconclusive are left out. Where a call stands in place of a potency, no number is given. Activity calls are given as the source filed them. The call rests on the fitted dose curve; in most records, active means well fitted cell-killing curve with a large enough effect; inconclusive means small, poorly fitted or top-dose-only effect; inactive means flat fitted curve, though single readings scatter.

Test: DAPI mCherry counterscreen qHTS for Zika virus inhibitors; further: nearly all actives have a fitted effect of over 55% in size
Settings: Vero cells, DAPI nuclear count cytotoxicity, imaging 48-72 h, infected with Zika reporter virus, MOI 1; series mostly up to 32.6 µM
Method in brief: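 Imaging read-out after fixation and Hoechst nuclear staining: percent infection from mCherry-positive cells (above 3 SD of negative controls) and nuclear counts. Setup: Vero cells pre-plated overnight, compound added, infected with ZIKV-mCherry (MOI 1), 48-72 hrs, 37 degrees C.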
Potency means the concentration at half of the fitted maximal effect.

Row | SMILES | Potency
1 | O=C(O)c1ccc(CCCc2ccc(OCCc3ccc(F)cc3)cc2)o1 | 31.6 µM (active)
2 | Oc1c(Cl)cc(Cl)c(Cl)c1Cc1c(O)c(Cl)cc(Cl)c1Cl | 31.6 µM (active)
3 | CCOC(=O)c1ccc(N2C(=O)c3n[nH]c(-c4cccs4)c3C2c2ccc(Cl)cc2Cl)cc1 (centres undefined) | 11.2 µM (active)
4 | CCCCc1nn2c(=O)cc(COC(=O)c3ccc(NC(=O)CCc4ccccc4)cc3)nc2s1 | inactive
5 | COc1cc(C)c(C(=O)OC2C(C)OC(OC3CCC(C)C4C3C=C(C)C3/C(C)=C\CC/C(C)=C/C5(C)C=C(C(=O)O)C(C)CC56OC(=O)/C(=C(\O)C34C)C6=O)C(O)C2O)c(OC)c1 (centres undefined) | inactive
6 | O=c1cc(-c2ccccc2)oc2cc(O)c(O)c(O)c12 | inactive
7 | CC(C)(Sc1ccc(CCN(CCCCC2CCCCC2)C(=O)NC2CCCCC2)cc1)C(=O)O | 14.1 µM (active)
8 | C[C@H](NC(=O)C(=O)Nc1ccccc1C(C)(C)C)C(=O)N[C@@H](CC(=O)O)C(=O)COc1c(F)c(F)cc(F)c1F | inactive
9 | CNC(=O)c1cc(Oc2ccc(NC(=O)Nc3ccc(Cl)c(C(F)(F)F)c3)cc2)ccn1 | 4.47 µM (active)
10 | CCCCCCOc1cc2c(cc1N(C)c1ncc(C(=O)O)cn1)C(C)(C)CCC2(C)C | 22.4 µM (active)
11 | COc1c2occc2cc2ccc(=O)oc12 | inactive
12 | O=C(O)c1cc(-c2ccc(C(F)(F)F)cc2)nc2n[nH]c(-c3ccccc3)c12 | inactive
13 | O=C(O)COc1ccccc1C1Nc2ccccc2-c2nnc(SCc3ccc(Cl)cc3)nc2O1 (centres undefined) | inactive
14 | COc1ccc(-c2cc(=O)c3c(O)cc(O)c(-c4cc(-c5cc(=O)c6c(O)cc(O)cc6o5)ccc4OC)c3o2)cc1 | 12.6 µM (active)
